Experimental data reported in article PMC13083723 (Patterns, 2026).
Screen size: about 5,400 compounds; about 190 (3.5%) showed an effect of 50% or more. What follows is part of a selection rich in strong results, with near analogues and random picks from the rest.

What follows are compounds tested on Vero-E6 (assay: primary screen, phospholipidosis by LipidTOX staining; higher = more effect of the substance). Conditions: 10 µM.
Outline: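 Drug-induced phospholipidosis detected with HCS LipidTOX Red reagent in Vero-E6 cells. Compounds tested at 10 μM, with amiodarone (10 μM) as positive control and DMSO (0.1 v/v %) as vehicle.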

Point of comparison: `CSc1ccc2c(c1)C(N1CCN(C)CC1)Cc1ccccc1S2` (stereo not shown), result_ITMP 79.9%. Against it:
- C=C[C@H]1C[N@]2CC[C@H]1C[C@@H]2[C@@H](O)c1ccnc2ccc(OC)cc12 — lower, 11.5%
- CC1(C)[C@@H]2C[C@@H](O)[C@@](C)(O)[C@H]1C2 — lower, -10.7%
- O=S(=O)(c1ccccc1)c1cnc2c(N3CCNCC3)cccc2c1 — lower, 39.6%
- Cc1ccc(Sc2ccccc2N2CCNCC2)c(C)c1 — lower, 57.3%
- c1cc2c(c(N3CCNCC3)c1)OCCO2 — lower, -1.86%
- Cc1cc(CN2CCN(c3c(Br)cnc4[nH]c(-c5ccc(N6CCN(C)CC6)cc5)nc34)CC2)no1 — lower, -0.42%
- C[C@H](NC(=O)CCc1nc2ccccc2c(=O)[nH]1)c1ccccc1 [R4A_0003503_001 / SPE_A63444178] — lower, 0.66%
- O=C(O)CCc1nc2ccccc2[nH]1 — lower, -0.69%
- COCC(=O)O[C@]1(CCN(C)CCCc2nc3ccccc3[nH]2)CCc2cc(F)ccc2[C@@H]1C(C)C — higher, 88.2%
- CC(C)[C@H]1c2ccc(F)cc2CC[C@@]1(CCN(C)CCCc1nc2ccccc2[nH]1)OC(=O)C1CC1 — lower, 68.1%
- Cc1cc(S(=O)(=O)[O-])c2c(C)ccc(C(C)C)cc1-2 — lower, -3.22%
- CC1=CC(=O)[N-]S(=O)(=O)O1 — lower, -5.65%
- C[C@]12CCC(=O)C=C1CC[C@@H]1[C@@H]2CC[C@@]2(C)[C@H]1CC[C@]2(C)O — lower, 0.46%
- O=C([O-])C(O)C(O)C(O)C(O)CO (stereo not shown) — lower, -6.08%
- O=C1[C@@H]2[C@H]3CC[C@H](C3)[C@@H]2C(=O)N1CCCCN1CCN(c2ncccn2)CC1 — lower, -0.39%
- c1ccc(Cn2c(N3CCNCC3)nc3ccccc32)cc1 — lower, 51.9%
- CN(c1nccc(=O)[nH]1)C1CCN(c2nc3ccccc3n2Cc2ccc(F)cc2)CC1 — lower, 0.52%
- c1ccc(Cn2c(-c3ccc(OC[C@H](C4CCNCC4)n4c(-c5ccccc5)nc5ccccc54)cc3)nc3ccccc32)cc1 — lower, 13.3%
- C[C@H]1[C@H](C)CC[C@]2(C(=O)O)CC[C@]3(C)C(=CC[C@@H]4[C@@]5(C)CC[C@H](O)C(C)(C)[C@@H]5CC[C@]43C)[C@H]12 — lower, -0.84%
- CC[N+](CC)(CCNC(=O)C(=O)NCC[N+](CC)(CC)Cc1ccccc1Cl)Cc1ccccc1Cl — lower, -0.68%
- Clc1ccccc1CNC[C@H]1CC[C@H](CNCc2ccccc2Cl)CC1 — higher, 111%
- Clc1ccccc1CN1CCc2sccc2C1 — lower, 5.84%
- COC(=O)[C@@]12OC[C@]34[C@H]([C@@H](O)[C@@H]1O)[C@@]1(C)CC(=O)C(O)=C(C)[C@@H]1C[C@H]3OC(=O)[C@H](OC(=O)/C=C(\C)C(C)C)[C@@H]24 — lower, -3.12%
- O=C1CN(/N=C/c2ccc(-c3ccc([N+](=O)[O-])cc3)o2)C(=O)[N-]1 — lower, -3.77%
- CCCCN(CCCC)CCCOC(=O)c1ccc(N)cc1 — lower, 4.87%
- CCCCc1oc2ccccc2c1C(=O)c1cc(I)c(OCCN(CC)CC)c(I)c1 — lower, 55.1%
- CN(CCOc1ccc(NS(C)(=O)=O)cc1)CCc1ccc(NS(C)(=O)=O)cc1 — lower, -1.68%
- CCc1oc2ccccc2c1C(=O)c1cc(Br)c(O)c(Br)c1 — lower, 0.74%
- CCCCc1oc2ccc(NS(C)(=O)=O)cc2c1C(=O)c1ccc(OCCCN(CCCC)CCCC)cc1 — lower, 74.9%
- CCc1oc2ccccc2c1C(=O)c1ccc(OCC(=O)O)cc1 — lower, -9.49%
- CC[C@@H](C)C[C@@H](C)CCCCCCCCC(=O)N[C@H]1C[C@@H](O)[C@@H](NCCN)NC(=O)[C@@H]2[C@@H](O)CCN2C(=O)[C@H]([C@H](O)CCN)NC(=O)[C@H]([C@H](O)[C@@H](O)c2ccc(O)cc2)NC(=O)[C@@H]2C[C@@H](O)CN2C(=O)[C@H]([C@@H](C)O)NC1=O — lower, -8.5%
- CC(C)c1ccc2c(c1)CC[C@H]1[C@](C)(CN)CCC[C@]21C — higher, 80.5%
- CC(C)c1cc2c(cc1S(=O)(=O)O)[C@@]1(C)CCC[C@@](C)(C(=O)O)[C@@H]1CC2 — lower, -4.65%
- Cc1c(N)nc([C@H](CC(N)=O)NC[C@@H](N)C(N)=O)nc1C(=O)N[C@H](C(=O)N[C@@H](C)[C@H](O)[C@@H](C)C(=O)N[C@@H](C(=O)NCCc1nc(-c2nc(C(=O)NCCC[S+](C)C)cs2)cs1)[C@@H](C)O)C(O[C@H]1O[C@H](CO)[C@H](O)[C@@H](O)[C@H]1O[C@H]1O[C@H](CO)[C@@H](O)[C@H](OC(N)=O)[C@@H]1O)c1c[nH]cn1 (stereo partly shown) — lower, 7.07%
- C[C@]12C=CC(=O)N[C@@H]1CC[C@@H]1[C@@H]2CC[C@]2(C)[C@@H](C(=O)Nc3cc(C(F)(F)F)ccc3C(F)(F)F)CC[C@@H]12 — lower, -3.63%
- C[C@@H]1CC[C@@]2(OC1)O[C@H]1C[C@H]3[C@@H]4CC=C5C[C@@H](O[C@@H]6O[C@H](CO)[C@@H](O[C@@H]7O[C@@H](C)[C@H](O)[C@@H](O)[C@H]7O)[C@H](O)[C@H]6O[C@@H]6O[C@@H](C)[C@H](O)[C@@H](O)[C@H]6O)CC[C@]5(C)[C@H]4CC[C@]3(C)[C@H]1[C@@H]2C — lower, 18.9%
- CC1(C)S[C@@H]2[C@H](NC(=O)Cc3ccccc3)C(=O)N2[C@H]1C(=O)[O-] — lower, -4.24%
- Clc1ccc(Nc2nnc(Cc3ccncc3)c3ccccc23)cc1 — lower, -1.32%
- COC1CCN(C(=O)c2cc(Cc3n[nH]c(=O)c4ccccc34)ccc2F)CC1 — lower, 2.83%
- CN1CCCC(n2nc(Cc3ccc(Cl)cc3)c3ccccc3c2=O)CC1 (stereo not shown) — lower, 57.2%
- Cc1nnc(SCC2=C(C(=O)[O-])N3C(=O)[C@@H](NC(=O)Cn4cnnn4)[C@H]3SC2)s1 — lower, -0.51%
- C=CCN1CC[C@@]2(C)c3cc(O)ccc3C[C@H]1[C@H]2C — lower, -0.02%
- CN1CCCC(CN2c3ccccc3Sc3ccccc32)C1 (stereo not shown) — lower, 42.2%
- CN1CCCC(CC2c3ccccc3Sc3ccccc32)C1 (stereo not shown) — lower, 74.2%
- CN1CC[C@@H]2CN3CCc4cccc(c43)[C@@H]2C1 — lower, 5.83%
- C[C@]12CC[C@@H](O)C[C@@H]1CC[C@@H]1[C@@H]2CC[C@]2(C)C(c3ccccc3)=CC[C@@H]12 — lower, -2.07%
- N#CCc1ccccc1C#Cc1ccc(CCC(=O)O)c(F)c1 — lower, -8.03%
- O=C(O[C@H]1C[C@H]2CC[C@@H](C1)[N+]21CCCC1)C(O)(c1ccccc1)c1ccccc1 — lower, -3.78%
- CN1[C@@H](CC(=O)c2ccccc2)CCC[C@H]1C[C@H](O)c1ccccc1 — lower, 13.8%
- CCN(CC)CCCC(C)Nc1c2ccc(Cl)cc2nc2ccc(OC)cc12 (stereo not shown) — higher, 110%
- CCN(CCO)CCCC(C)Nc1ccnc2cc(Cl)ccc12 (stereo not shown) — lower, 1.54%
- COc1ccc2nc3ccc(Cl)cc3c(SCCCN)c2c1 — lower, -9.55%
- CC1(C)CCC(C)(C)c2c1cc(C(=O)Nc1cc(F)c(C(=O)O)c(F)c1)c(O)c2Cl — lower, -2.47%
- CSc1ccc([C@H]2CN3CCC[C@H]3c3ccccc32)cc1 (racemic) — lower, 14.1%
- CC[C@H]1[C@@H](O)[C@@H]2[C@H](CC[C@]3(C)[C@@H]([C@H](C)CCOS(=O)(=O)[O-])CC[C@@H]23)[C@@]2(C)CC[C@@H](O)C[C@@H]12 — lower, -1.93%
- Nc1nc(=O)c2c(CCc3ccc(C(=O)N[C@@H](CCC(=O)[O-])C(=O)[O-])cc3)c[nH]c2[nH]1 — lower, -3.84%
- CC(C)c1nc(N(C)S(C)(=O)=O)nc(-c2ccc(F)cc2)c1/C=C/[C@@H](O)C[C@@H](O)CC(=O)[O-] — lower, -8.19%
- CCOc1cc(N2CCC(O)CC2)ccc1Nc1ncc2c(n1)N(C)c1ccccc1C(=O)N2C — lower, 4.79%
- Cc1nc(Nc2cnn(C3CCNCC3)c2)nc2c1N(C)C(=O)c1cc3ccccc3cc1N2C — higher, 103%
- O=C(O)[C@@H]1C[C@@H](C2CCCCC2)CN1C(=O)CP(=O)(O)CCCCc1ccccc1 — lower, -0.11%
- O=c1nc[nH]c2c1cnn2[C@@H]1O[C@H](CO)[C@@H](O)[C@H]1O — lower, 2.43%
- CCC[C@@H]1C[C@@H](C(=O)N[C@H]([C@H]2O[C@H](SC)[C@H](O)[C@@H](O)[C@H]2O)[C@H](C)O)N(C)C1 — lower, -3.49%
- NC1(c2ccc(-c3nc4ccn5c(=O)[nH]nc5c4cc3-c3ccccc3)cc2)CCC1 — higher, 87.1%
- O=C(O)CCCCN(CCc1ccccc1OCc1ccc(CCc2ccccc2)cc1)Cc1ccc(C(=O)O)cc1 — lower, 0.2%
- O=C(O)CCc1ccc(NCc2cccc(Oc3ccccc3)c2)cc1 — lower, -4.86%
- COc1cccc(CCc2ccccc2OCC(CN(C)C)OC(=O)CCC(=O)O)c1 (stereo not shown) — lower, 64.3%
- CCc1cccc(CC)c1N=C1NCCN1 — lower, -5.43%
- O=C(O[C@H]1CN2CCC1CC2)N(Cc1cc(F)c(F)c(F)c1)c1cccc(F)c1 — lower, 71.4%
- C[C@H](Nc1ncnc2[nH]cnc12)c1cc2ccc(F)cc2nc1-c1ccccn1 [R4A_0002240_001 / SPE_K21077415] — lower, -0.96%
- Nc1cccc(CNC(=O)c2ccc(Oc3ccc(OCc4cccc(F)c4)cc3)nc2)c1 — lower, -1.49%
- CN(C)CCCOc1nn(Cc2ccccc2)c2ccccc12 — lower, 51.2%
- O=C(O)COc1nn(Cc2ccccc2)c2ccccc12 — lower, 0%
- OCc1ccc(-c2nn(Cc3ccccc3)c3ccccc23)o1 — lower, -1.24%
- C[C@@H]1CCC[C@H](C)N1NC(=O)c1ccc(Cl)c(S(N)(=O)=O)c1 — lower, 3.56%
- CC(C)Cc1ccc(C(C)C(=O)O)cc1 (stereo not shown) [R4A_0001344_001 / SPE_M64062803] — lower, -5.52%
